The values that follow come from the supplement of paper PMC13380429.

The subject of assay [1] is Vero E6 infected with SARS-CoV-2. Kind of assay: morphology score (similarity to uninfected cells); higher = more like uninfected cells. The settings on record: 24 h.
The test system is the same in assay [2]. Kind of assay: SARS-CoV-2 infection rate relative to infected DMSO; higher = more infection, active = 60 or less. The settings on record: 24 h.

Consider `O=C(O[C@@H]1Cc2c(O)cc(O)cc2O[C@@H]1c1cc(O)c(O)c(O)c1)c1cc(O)c(O)c(O)c1` [epigallocatechin-gallate-(-)] (10 µM), for which the morphology score in assay [1] was determined as 0.156. Further, the SARS-CoV-2 infection rate in assay [2] is 100% (inactive).
On the same counts, the results for `O=C1C(O)=C(O)C(=O)C(O)=C1O` [tetroquinone] (10 µM) are 0.0422 and 106% (inactive).
As to `Cc1cc(C(C)(C)CC(C)(C)C)ccc1OCCOCC[N+](C)(C)Cc1ccccc1` [methylbenzethonium-chloride] (10 µM), the morphology score in assay [1] is -0.0681. Also, the SARS-CoV-2 infection rate in assay [2] was 101% (inactive).
On the same counts, the results for `Cc1c(C)c2c(c(C)c1OC(=O)CCC(=O)O)CC[C@@](C)(CCC[C@H](C)CCC[C@H](C)CCCC(C)C)O2` [D-alpha-tocopheryl-succinate] (10 µM) are 0.0385 and 101% (inactive).
Molecule `C[N+](C)(C)CC#CCN1CCCC1=O` [oxotremorine-M] (10 µM) returned a morphology score in assay [1] of 0.0604. The SARS-CoV-2 infection rate in assay [2] was 89.5% (inactive).
On the same counts, the results for `CC(=O)Nc1cccc(Nc2ncnc(N3CCC(OCc4ccc(OC(F)(F)F)cc4)CC3)n2)c1C` (10 µM) are 0.184 and 110% (inactive).
Turning to `CCc1c(C(=O)C(N)=O)c2c(OCC(=O)O)cccc2n1Cc1ccccc1` [varespladib] (10 µM), the morphology score in assay [1] turned out to be 0.0669. In assay [2], the SARS-CoV-2 infection rate is 108% (inactive).
With `C=CCc1cc(OC)c(O)c(C(=O)NCCO)c1` [alibendol] (10 µM), in assay [1], the morphology score came to 0.101. Besides, in assay [2], the SARS-CoV-2 infection rate was 118% (inactive).
As for `CC(C)n1cnc2c(C(=O)N[C@H]3CN4CCC3CC4)cc(Cl)cc21` (10 µM), in assay [1], the morphology score stood at 0.38. Also, the SARS-CoV-2 infection rate in assay [2] is 85% (inactive).
Molecule `CC1(C)O[C@H]2CC(=O)OC[C@]23[C@H]2CC[C@@]4(C)[C@H](c5ccoc5)OC(=O)[C@H]5O[C@]54[C@]2(C)C(=O)C[C@@H]13` [limonin] (10 µM) returned a morphology score in assay [1] of 0.289. Moreover, the SARS-CoV-2 infection rate in assay [2] is 103% (inactive).
Consider `CC(C)=CCC/C(C)=C/CC/C(C)=C/CC[C@]1(C)CCc2cc(O)cc(C)c2O1` [delta-tocotrienol] (10 µM), for which the morphology score in assay [1] came out at 0.0442. Besides, the SARS-CoV-2 infection rate in assay [2] was 104% (inactive).
In the same order, the values of `O[C@@](Cc1nc(CC2(C(F)(F)F)CC2)c[nH]1)(c1ccc(-n2cccn2)cc1)C(F)(F)F` (10 µM) are 0.03 and 112% (inactive).
In the same order, the values of `O=c1n(CCCN2CCN(c3cccc(Cl)c3)CC2)nc2ccccn12` [trazodone] (10 µM) are -0.132 and 116% (inactive).
In the same order, the values of `O=C(O)Cc1ccccc1Nc1c(Cl)cccc1Cl` [diclofenac] (10 µM) are -0.00811 and 106% (inactive).
In assay [1], `NC(=O)N1c2ccccc2CC(=O)c2ccccc21` [oxcarbazepine] (10 µM) showed a morphology score of 0.0932. In assay [2], the SARS-CoV-2 infection rate is 108% (inactive).
On the same counts, the results for `N=C(N)NCCC[C@H](N)C(=O)O` [L-arginine] (10 µM) are 0.0506 and 113% (inactive).
On the same counts, the results for `CCC(=O)NS(=O)(=O)c1ccc(-c2c(-c3ccccc3)noc2C)cc1` [parecoxib] (10 µM) are 0.0867 and 106% (inactive).
Take `O=c1cc(-c2ccc(O)c(O)c2)oc2cc(O)cc(O)c12` [luteolin] (10 µM): the morphology score in assay [1] is 0.167. The SARS-CoV-2 infection rate in assay [2] is 110% (inactive).
In the same order, the values of `NS(=O)(=O)c1cc2c(cc1Cl)NC(CC1CCCC1)NS2(=O)=O` (stereo not given) [cyclopenthiazide] (10 µM) are 0.129 and 100% (inactive).
In the same order, the values of `Cc1cc(CCC[C@H](CC(=O)NO)C(=O)N[C@H](C(=O)N[C@H](C)c2ccccc2)C(C)(C)C)ccc1-c1ccccc1` (0.833333 µM) are -0.0923 and 102% (inactive).
`Nc1nc(O)c2[nH]nnc2n1` [azaguanine-8] (0.833333 µM) yielded a morphology score in assay [1] of 0.322. Also, in assay [2], the SARS-CoV-2 infection rate was 51.5% (active).
On the same counts, the results for `Cc1cc(C#N)cc(C)c1Oc1nc(Nc2ccc(C#N)cc2)nc(N)c1Br` [etravirine] (10 µM) are 0.364 and 98% (inactive).
On the same counts, the results for `CCN(CC)CCNC(=O)c1cc(Cl)c(N)cc1OC` [metoclopramide] (10 µM) are -0.00451 and 107% (inactive).
In assay [1], `NC(=O)CN1CC(c2ccccc2)CC1=O` (stereo not given) [phenylpiracetam] (10 µM) had a morphology score of 0.175. In addition, the SARS-CoV-2 infection rate in assay [2] was 94% (inactive).
On the same counts, the results for `CC(=O)c1ccc2c(c1)N(CCCN(C)C)c1ccccc1S2` [acepromazine] (10 µM) are 0.192 and 104% (inactive).
In the same order, the values of `O=C(NN1C(=O)[C@@H]2[C@@H]3C=C[C@@H]([C@H]4C[C@@H]34)[C@@H]2C1=O)c1ccc(C(F)(F)F)cc1` [tecovirimat] (10 µM) are -0.108 and 102% (inactive).
On the same counts, the results for `CN(C)CCCSc1ccccc1NC(=O)/C=C/c1ccccc1` [cinanserin] (10 µM) are 0.164 and 92% (inactive).
Molecule `Nc1cc(C(Cl)=C(Cl)Cl)c(S(N)(=O)=O)cc1S(N)(=O)=O` [clorsulon] (10 µM) showed a morphology score in assay [1] of 0.206. The SARS-CoV-2 infection rate in assay [2] was 98% (inactive).
In the same order, the values of `Nc1ncn([C@@H]2O[C@H](CO)[C@@H](O)[C@H]2O)c(=O)n1` [azacitidine] (0.833333 µM) are -0.0243 and 100% (inactive).
In the same order, the values of `Oc1ccc2c3c1O[C@H]1c4c(c5ccccc5n4Cc4ccccc4)C[C@@]4(O)[C@@H](C2)N(CC2CC2)CC[C@]314` [N-benzylnaltrindole] (0.833333 µM) are 0.148 and 102% (inactive).
